# Columns and labels:
# Assay in all cases: yeast three-hybrid, YBZ-1, SC-Leu-His + 0.5 mM 3-AT, 4 days
# Conditions in all cases: tags: N-Gal4 AD-HA kept; label: inside an RPR1-promoter hybrid RNA with tandem MS2 sites; ssRNA
# PUM1 PUF domain R1-NWR = PUM1 PUF domain R1-NWR (Homo sapiens, UniProt Q14671 828-1176, S863N;R864W;Q867R)
# Method in brief: (§1)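 Each repeat of the Pumilio-1 PUF domain was randomized at its three base-contacting residues, and these libraries were co-expressed from a centromeric plasmid with matching RNA elements in strain YBZ-1. After four days on SC-Leu (input) or SC-Leu-His + 0.5 mM 3-AT (selection), the repeat regions were PCR-amplified and Illumina-sequenced. The interaction score compares variant frequency between input and selection as a log change, computed in log2 with a pseudocount of 1 for absent variants.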
# PUM1 PUF domain R4-WSW = PUM1 PUF domain R4-WSW (Homo sapiens, UniProt Q14671 828-1176, N971W;H972S;Q975W)
# Method in brief: as §1
# PUM1 PUF domain R4-MNV = PUM1 PUF domain R4-MNV (Homo sapiens, UniProt Q14671 828-1176, N971M;H972N;Q975V)
# Method in brief: as §1
# PUM1 PUF domain R4-GPC = PUM1 PUF domain R4-GPC (Homo sapiens, UniProt Q14671 828-1176, N971G;H972P;Q975C)
# Method in brief: as §1
# PUM1 PUF domain R4-YFG = PUM1 PUF domain R4-YFG (Homo sapiens, UniProt Q14671 828-1176, N971Y;H972F;Q975G)
# Method in brief: as §1
# PUM1 PUF domain R3-SRA = PUM1 PUF domain R3-SRA (Homo sapiens, UniProt Q14671 828-1176, C935S;Q939A)
# Method in brief: as §1
# PUM1 PUF domain R3-VRM = PUM1 PUF domain R3-VRM (Homo sapiens, UniProt Q14671 828-1176, C935V;Q939M)
# Method in brief: as §1
# PUM1 PUF domain R3-MRI = PUM1 PUF domain R3-MRI (Homo sapiens, UniProt Q14671 828-1176, C935M;Q939I)
# Method in brief: as §1
# PUM1 PUF domain R3-FWS = PUM1 PUF domain R3-FWS (Homo sapiens, UniProt Q14671 828-1176, C935F;R936W;Q939S)
# Method in brief: as §1
# PUM1 PUF domain R4-RMG = PUM1 PUF domain R4-RMG (Homo sapiens, UniProt Q14671 828-1176, N971R;H972M;Q975G)
# Method in brief: as §1
# PUM1 PUF domain R8-TWR = PUM1 PUF domain R8-TWR (Homo sapiens, UniProt Q14671 828-1176, N1122T;Y1123W;Q1126R)
# Method in brief: as §1
# PUM1 PUF domain R5-DYG = PUM1 PUF domain R5-DYG (Homo sapiens, UniProt Q14671 828-1176, C1007D;R1008Y;Q1011G)
# Method in brief: as §1
# PUM1 PUF domain R3-VRC = PUM1 PUF domain R3-VRC (Homo sapiens, UniProt Q14671 828-1176, C935V;Q939C)
# Method in brief: as §1
# PUM1 PUF domain R6-KFG = molecular target: T1, PUM1 PUF domain R6-KFG (Homo sapiens, UniProt Q14671 828-1176, N1043K;Y1044F;Q1047G)
# T1 sequence: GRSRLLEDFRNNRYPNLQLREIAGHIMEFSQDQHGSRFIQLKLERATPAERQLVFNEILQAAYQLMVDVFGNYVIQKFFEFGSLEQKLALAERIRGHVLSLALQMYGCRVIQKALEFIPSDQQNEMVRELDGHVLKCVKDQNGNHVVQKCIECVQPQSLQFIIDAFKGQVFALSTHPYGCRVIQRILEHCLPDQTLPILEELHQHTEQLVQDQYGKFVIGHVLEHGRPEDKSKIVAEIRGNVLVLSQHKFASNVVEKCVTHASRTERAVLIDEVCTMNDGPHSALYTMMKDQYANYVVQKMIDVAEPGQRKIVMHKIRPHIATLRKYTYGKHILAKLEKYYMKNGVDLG
# Method in brief: as §1
# PUM1 PUF domain R3-IRC = PUM1 PUF domain R3-IRC (Homo sapiens, UniProt Q14671 828-1176, C935I;Q939C)
# Method in brief: as §1
# PUM1 PUF domain R4-QHR = PUM1 PUF domain R4-QHR (Homo sapiens, UniProt Q14671 828-1176, N971Q;Q975R)
# Method in brief: as §1
# PUM1 PUF domain R8-PWK = PUM1 PUF domain R8-PWK (Homo sapiens, UniProt Q14671 828-1176, N1122P;Y1123W;Q1126K)
# Method in brief: as §1
# PUM1 PUF domain R5-RKE = PUM1 PUF domain R5-RKE (Homo sapiens, UniProt Q14671 828-1176, C1007R;R1008K;Q1011E)
# Method in brief: as §1
# PUM1 PUF domain R5-PYF = PUM1 PUF domain R5-PYF (Homo sapiens, UniProt Q14671 828-1176, C1007P;R1008Y;Q1011F)
# Method in brief: as §1
# PUM1 PUF domain R5-SDE = PUM1 PUF domain R5-SDE (Homo sapiens, UniProt Q14671 828-1176, C1007S;R1008D;Q1011E)
# Method in brief: as §1
sequence,measurement,setting,value
GGCUAGAACUAGUGGAUCCCCCGGCGCCCGGCGGCUCGAGCCCGGGUAAGUGUAAAUUGUCUGCAUGCCGCCGGGCGCCAUGCCUGCAGGUCGACUCUAGAAAACAUG,binding signal,PUM1 PUF domain R1-NWR,4.99 log2 enrichment (interaction score)
GGCUAGAACUAGUGGAUCCCCCGGCGCCCGGCGGCUCGAGCCCGGGUAAGUGUAUAUAGUCUGCAUGCCGCCGGGCGCCAUGCCUGCAGGUCGACUCUAGAAAACAUG,binding signal,PUM1 PUF domain R4-WSW,3.38 log2 enrichment (interaction score)
same,binding signal,PUM1 PUF domain R4-MNV,3.98 log2 enrichment (interaction score)
same,binding signal,PUM1 PUF domain R4-GPC,2.93 log2 enrichment (interaction score)
same,binding signal,PUM1 PUF domain R4-YFG,3.63 log2 enrichment (interaction score)
GGCUAGAACUAGUGGAUCCCCCGGCGCCCGGCGGCUCGAGCCCGGGUAAGUGUAAUUAGUCUGCAUGCCGCCGGGCGCCAUGCCUGCAGGUCGACUCUAGAAAACAUG,binding signal,PUM1 PUF domain R3-SRA,0.68 log2 enrichment (interaction score)
same,binding signal,PUM1 PUF domain R3-VRM,1.73 log2 enrichment (interaction score)
same,binding signal,PUM1 PUF domain R3-MRI,1.25 log2 enrichment (interaction score)
same,binding signal,PUM1 PUF domain R3-FWS,2.99 log2 enrichment (interaction score)
GGCUAGAACUAGUGGAUCCCCCGGCGCCCGGCGGCUCGAGCCCGGGUAAGUGUAAAUAGUCUGCAUGCCGCCGGGCGCCAUGCCUGCAGGUCGACUCUAGAAAACAUG,binding signal,PUM1 PUF domain R4-RMG,2.77 log2 enrichment (interaction score)
same,binding signal,PUM1 PUF domain R4-WSW,4.02 log2 enrichment (interaction score)
same,binding signal,PUM1 PUF domain R3-SRA,3.83 log2 enrichment (interaction score)
same,binding signal,PUM1 PUF domain R3-VRM,3.67 log2 enrichment (interaction score)
same,binding signal,PUM1 PUF domain R8-TWR,4.94 log2 enrichment (interaction score)
same,binding signal,PUM1 PUF domain R5-DYG,3.86 log2 enrichment (interaction score)
same,binding signal,PUM1 PUF domain R3-VRC,3.72 log2 enrichment (interaction score)
same,binding signal,PUM1 PUF domain R6-KFG,3.39 log2 enrichment (interaction score)
same,binding signal,PUM1 PUF domain R3-IRC,2.81 log2 enrichment (interaction score)
same,binding signal,PUM1 PUF domain R4-GPC,4.57 log2 enrichment (interaction score)
same,binding signal,PUM1 PUF domain R4-YFG,2.07 log2 enrichment (interaction score)
same,binding signal,PUM1 PUF domain R3-FWS,3.07 log2 enrichment (interaction score)
GGCUAGAACUAGUGGAUCCCCCGGCGCCCGGCGGCUCGAGCCCGGGUAAGUGUACAUAGUCUGCAUGCCGCCGGGCGCCAUGCCUGCAGGUCGACUCUAGAAAACAUG,binding signal,PUM1 PUF domain R4-QHR,2.26 log2 enrichment (interaction score)
same,binding signal,PUM1 PUF domain R4-WSW,2.13 log2 enrichment (interaction score)
same,binding signal,PUM1 PUF domain R4-MNV,0.87 log2 enrichment (interaction score)
same,binding signal,PUM1 PUF domain R4-GPC,1.58 log2 enrichment (interaction score)
GGCUAGAACUAGUGGAUCCCCCGGCGCCCGGCGGCUCGAGCCCGGGUAAGCGUAAAUAGUCUGCAUGCCGCCGGGCGCCAUGCCUGCAGGUCGACUCUAGAAAACAUG,binding signal,PUM1 PUF domain R8-TWR,5.17 log2 enrichment (interaction score)
same,binding signal,PUM1 PUF domain R8-PWK,5.71 log2 enrichment (interaction score)
GGCUAGAACUAGUGGAUCCCCCGGCGCCCGGCGGCUCGAGCCCGGGUAAGUGUAAAUCGUCUGCAUGCCGCCGGGCGCCAUGCCUGCAGGUCGACUCUAGAAAACAUG,binding signal,PUM1 PUF domain R1-NWR,6.94 log2 enrichment (interaction score)
GGCUAGAACUAGUGGAUCCCCCGGCGCCCGGCGGCUCGAGCCCGGGUAAGUGUCAAUAGUCUGCAUGCCGCCGGGCGCCAUGCCUGCAGGUCGACUCUAGAAAACAUG,binding signal,PUM1 PUF domain R5-RKE,3.39 log2 enrichment (interaction score)
same,binding signal,PUM1 PUF domain R5-DYG,3.79 log2 enrichment (interaction score)
GGCUAGAACUAGUGGAUCCCCCGGCGCCCGGCGGCUCGAGCCCGGGUAAGUGUUAAUAGUCUGCAUGCCGCCGGGCGCCAUGCCUGCAGGUCGACUCUAGAAAACAUG,binding signal,PUM1 PUF domain R5-PYF,2.41 log2 enrichment (interaction score)
same,binding signal,PUM1 PUF domain R5-RKE,3.74 log2 enrichment (interaction score)
GGCUAGAACUAGUGGAUCCCCCGGCGCCCGGCGGCUCGAGCCCGGGUAAGUGUAAGUAGUCUGCAUGCCGCCGGGCGCCAUGCCUGCAGGUCGACUCUAGAAAACAUG,binding signal,PUM1 PUF domain R3-SRA,3.65 log2 enrichment (interaction score)
same,binding signal,PUM1 PUF domain R3-VRM,1.15 log2 enrichment (interaction score)
same,binding signal,PUM1 PUF domain R3-MRI,5.12 log2 enrichment (interaction score)
same,binding signal,PUM1 PUF domain R3-VRC,0.33 log2 enrichment (interaction score)
same,binding signal,PUM1 PUF domain R3-FWS,7.37 log2 enrichment (interaction score)
GGCUAGAACUAGUGGAUCCCCCGGCGCCCGGCGGCUCGAGCCCGGGUAAGUGUGAAUAGUCUGCAUGCCGCCGGGCGCCAUGCCUGCAGGUCGACUCUAGAAAACAUG,binding signal,PUM1 PUF domain R5-SDE,2.31 log2 enrichment (interaction score)

# Reference: publication PMC8384837, “Expanding the binding specificity for RNA recognition by a PUF domain”
